# Bead autofluor – flagged as autofluorescent in microsphere protease counterscreen; AID 624483; fluorescence intensity (test concentration not listed); compound autofluorescence counterscreen, microsphere flow cytometry; hits give high values; 360,000 tested, 3.1% active; in the data active means fluorescence intensity above about 16000
# SSB-PriA inh – blocks PriA binding to SSB C-terminal tail. inhibition, % at 33 µM. AlphaScreen SSBct-PriA binding, biotinylated peptide. 430,000 tested, 0.6% active; in the data active means inhibition mostly above about 37%, no sharp cut-off; inactive means mostly below about 20%;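 further: plate controls were negative control peptide for no effect and reference peptide for full effect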
# BoNT-F LC inh – blocks Botulinum neurotoxin F light chain protease. Multiplex microsphere protease cleavage assay, flow cytometry. inhibition, % at 10 µM. 360,000 tested, 0.22% active. AID 588497; in the data active means inhibition above about 35%, passing the limit was not always enough; further: plate controls were buffer without enzyme for full effect and enzyme alone for no effect
# BoNT A protease – blocks Botulinum neurotoxin A light chain protease | AID 588499 | 360,000 tested, 0.17% active | multiplex microsphere protease substrate cleavage, flow cytometry | inhibition, % at 10 µM; further: plate controls were buffer without enzyme for full effect and enzyme alone for no effect
# MazEF act – activators of E. coli MazEF toxin-antitoxin RNase; P0AE70; FAM/BHQ RNA-DNA oligo cleavage fluorescence, 5 h; activation, % at 20 µM; 350,000 tested, 0.32% active; AID 504720; in the data active means activation above about 50%
# Target sequence (P0AE70 whole entry, looked up): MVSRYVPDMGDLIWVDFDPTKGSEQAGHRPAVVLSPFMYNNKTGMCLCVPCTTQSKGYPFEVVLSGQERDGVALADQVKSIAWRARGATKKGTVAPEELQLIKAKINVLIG
# Anthrax LF prot – inhibitors of Bacillus anthracis lethal factor protease; AID 588501; inhibition, % at 10 µM; 360,000 tested, 0.12% active; multiplex microsphere protease cleavage assay, LF; P15917; further: plate controls were buffer without enzyme for full effect and enzyme alone for no effect
# BoNTA LC inh 2 – BoNT/A light chain protease inhibition. shares compounds with BoNT A protease. multiplex microsphere protease cleavage assay, flow cytometry. inhibition, % at 10 µM. 150 tested, 10% active. AID 602325; in the data active means inhibition above about 24%
# Anthrax LF CP2 – inhibitors of Bacillus anthracis lethal factor protease; shares compounds with BoNT A protease; multiplex microsphere protease cleavage assay; inhibition, % at 10 µM; 150 tested, 7% active; in the data active means inhibition above about 25%
# BoNTF LC inh 2 – inhibitors of botulinum neurotoxin F light chain protease; shares compounds with BoNT A protease; multiplex microsphere protease cleavage assay, flow cytometry; inhibition, % at 10 µM; 150 tested, 7% active; AID 602336; in the data active means inhibition above about 25%
# Starred values were filed as active, the others as inactive; i = inactive; · = no result shown. Compounds with a hit are over-represented: about 3.3% of the library has one in this group of screens. Unless noted, no stated cut-off is given here; in the data, active means inhibition above about 30%; inconclusive means no clear call, values can overlap the other calls; inactive means below that.
SMILES,Bead autofluor,SSB-PriA inh,BoNT-F LC inh,BoNT A protease,MazEF act,Anthrax LF prot,BoNTA LC inh 2,Anthrax LF CP2,BoNTF LC inh 2
COc1ccccc1Cc1c(-c2ccc(C#N)cc2)nc2c(Cl)cc(C(F)(F)F)cn12,10081,·,1.0,9.3,·,8.3,11.2,3.2,0.7
CC(Oc1ccccc1F)c1nnc(SCC(=O)c2c(N)n(C3CC3)c(=O)[nH]c2=O)o1 (centres undefined),5129,-9.4,90.7*,95.9*,7.3,98.1*,1.4,-0.2,0.4
CCN(CC)c1ccc2cc(S(=O)(=O)c3ccc(Cl)cc3)c(=O)oc2c1,3309,-35.3,21.0,67.5*,15.5,42.2*,26.3*,25.4*,15.2
O=C(COc1ccc2ccccc2c1)NCC1CCN(Cc2cccs2)CC1,·,-9.0,·,·,·,·,·,·,·
COC(=O)c1ccccc1-c1c2ccc(=N)cc-2oc2cc(N)ccc12,34738*,32.9,61.8*,9.3,·,61.4*,15.4,-9.3,-35.1
COc1ccccc1N1CCN(c2ccc3c(c2)S(=O)(=O)c2cccc(C(=O)NCC4CC4)c2C3=O)CC1,3266,·,-3.4,0.1,0.1,-5.9,3.0,2.7,14.9
Cc1ccc(Cn2c(CN(C)Cc3ccccc3)nc3c2c(=O)n(C)c(=O)n3C)cc1,5955,-4.5,-8.7,-0.6,-8.3,-4.5,·,·,·
Cc1onc(-c2ccccc2Cl)c1C(=O)Nc1nnc(-c2ccccc2)s1,·,2.0,·,·,·,·,·,·,·
O=C(c1ccccc1)N1CCN(Cc2ccccc2C(F)(F)F)CC1,4178,-6.9,-3.7,-0.7,7.5,-3.4,·,·,·
Cc1cc(NC(=O)C2CCCN(S(=O)(=O)c3cccs3)C2)on1 (centres undefined),·,-4.0,·,·,·,·,·,·,·
Cc1ccc(S(=O)(=O)CCCC(=O)Nc2nc3c(C)c(Cl)ccc3s2)cc1,·,-19.0,·,·,·,·,·,·,·
Cc1cc2cc(CNC(=O)Nc3ccc(Cl)c(Cl)c3)ccc2n1C,2226,4.5,-122.8,35.3*,7.3,-116.7,10.3,-5.7,-38.1
Cc1nc2ccccc2c(=O)n1-c1ccc(Cl)c(NS(=O)(=O)c2ccc3c(c2)OCCO3)c1,·,-11.0,·,·,·,·,·,·,·
COc1cccc(-c2cc3c(c4c2ccn4C)C2CCC3C2)c1 (centres undefined),4290,·,-22.2,17.7,·,2.4,10.1,2.1,-13.9
CCC(=O)Nc1c(C#N)c2nc3ccccc3nc2n1-c1ccc(C)cc1,6120,17.3,-5.2,1.1,0.0,4.1,·,·,·
CCN(CC)c1ccc2cc(C(=O)c3cccs3)c(=O)oc2c1,5733,·,32.2,53.5*,·,32.6*,21.9,20.9,16.4
COc1ccc(-c2nc3cc(C)c(Br)c(C)n3c2Cc2ccccc2C(F)(F)F)cc1OC,5906,·,-6.6,1.0,·,-8.5,2.4,-1.5,-1.5
Cn1ccc2c(-c3ccccc3F)cc3c(c21)C1CCC3C1 (centres undefined),5841,·,2.3,2.9,·,-7.8,1.9,-2.9,-0.6
O=C(Nc1cnc2ccnn2c1)c1ccc(C(F)(F)F)nc1,·,-5.0,·,·,·,·,·,·,·
Cc1cc2nc(-c3ccccc3)c(Cc3cccc(Cl)c3)n2c(C)c1Br,4680,·,-2.7,-0.6,·,-4.4,16.4,-3.6,12.5
COc1ccc(C(CNC(=O)c2cccc(S(=O)(=O)N3CCCCC3)c2)N2CCCC2)cc1 (centres undefined),9930,4.3,8.8,-4.6,-4.3,-4.0,0.2,-1.8,-1.7
COc1cccc(C(=O)OCC(=O)c2c[nH]c3ccccc23)c1O,4429,13.8,-5.5,0.6,20.9,-2.1,9.5,13.4,37.3*
Cc1ccc(-c2nc3cc(C)c(Br)c(C)n3c2Cc2cccc(Cl)c2)cc1,4668,·,0.2,1.0,·,-5.1,26.4*,-2.1,15.5
O=C(c1ccc(OCc2nc(-c3ccco3)cs2)cc1)N1CCc2ccccc21,·,-5.0,·,·,·,·,·,·,·
CCc1nc(C)ccc1OCC(=O)O,3416,-15.1,-0.5,0.4,9.0,-0.6,·,·,·
SMILES,Bead autofluor,SSB-PriA inh,BoNT-F LC inh,BoNT A protease,MazEF act,Anthrax LF prot,BoNTA LC inh 2,Anthrax LF CP2,BoNTF LC inh 2
COc1ccc(-c2nc3cc(C)c(Br)c(C)n3c2Cc2ccsc2)cc1OC,4388,·,-4.4,2.1,·,0.4,3.3,-1.5,-7.0
O=C(NCc1cc(C(F)(F)F)ccc1Cl)c1cccc2c1C(=O)c1ccc(N3CCC(Cc4ccccc4)CC3)cc1S2(=O)=O,5976,-5.9,12.5,7.3,i,17.5,7.2,8.3,15.8
Cc1nnc(NC(=O)Oc2ccccc2)s1,9085,-23.1,4.1,0.3,-0.1,-2.4,·,·,·
O=c1n(CCOc2ccccc2)nc2ccc(S(=O)(=O)N3CCSCC3)cn12,·,-6.0,·,·,·,·,·,·,·
CCOc1ccc(C=NNc2nncc(-c3ccccc3)n2)cc1OC,·,-10.7,·,·,·,·,·,·,·
COc1ccccc1C(CNC(=O)c1ccc(C)c(S(=O)(=O)N2CCCCC2)c1)N1CCCC1 (centres undefined),71619*,-5.5,-12.3,-89.1,-1.7,-2.3,-7.0,2.0,25.0*
COc1ccc(C(CNC(=O)c2ccc(OC)c(S(=O)(=O)N3CCCC3)c2)N2CCCC2)cc1 (centres undefined),21380*,3.2,40.3*,-12.4,2.1,0.7,-17.3,2.2,23.7
CCOC(=O)c1sc2nc(-c3ccc(C)cc3)ccc2c1N,·,-9.0,·,·,·,·,·,·,·
COC(=O)c1ccccc1NC(=O)CN1C(=O)c2ccccc2C1=O,·,-6.3,·,·,9.5,·,·,·,·
O=C(C[n+]1ccc(C(=O)c2ccccc2)cc1)Nc1ccccc1OC(F)F,2711,-7.6,32.4,54.9*,0.9,64.5*,2.5,2.5,-4.0
CCn1c(=NC(=O)c2ccccc2C)sc2cccc(Cl)c21,·,-11.0,·,·,·,·,·,·,·
O=C(Cc1ccccc1)c1ccccn1,10134,-6.8,-5.4,33.2*,-13.7,22.6,33.1*,29.0*,3.4
Cc1onc(-c2ccccc2Cl)c1C(=O)NCc1ccc2c(c1)cc(C)n2C,2004,21.5,-87.3,83.0*,2.8,-75.4,48.7*,19.8,-40.3
COc1ccc(-c2cc3c(c4c2ccn4C)C2CCC3C2)cc1 (centres undefined),3998,·,-22.5,14.0,·,-1.7,2.0,2.9,2.7
Cc1cc2nc(-c3cccc(Cl)c3)c(Cc3ccsc3)n2c(C)c1Br,6217,·,-6.3,2.9,·,2.8,9.2,-5.0,2.5
Cc1nnc(SCC(=O)NCc2ccco2)s1,·,-17.0,·,·,·,·,·,·,·
COc1ccc2c(C(=O)CN3CCSCC3)c[nH]c2c1,6542,3.7,4.5,1.7,-4.6,2.2,·,·,·

# High-throughput results: PubChem BioAssay, several laboratories
